HT1080 IDH1KD tx – toxicity to HT-1080 IDH1 knockdown cells (counter line); AID 686971; HT-1080 IDH1 knockdown viability, ATP luminescence, 48 h; 2% of 360,000 active; Potency, µM (top dose mostly 46.1 µM), without a hit: top-dose activity, negative = toxicity, actives largely listed as cytotoxic;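 further: potency means the concentration at half of the fitted maximal effect; 0% = DMSO wells and -100% = cell-free medium wells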
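In this qHTS, HT-1080 cells depleted of IDH1 are exposed for 48 h at 37 °C to compound titrations. Toxicity is scored from CellTiter-Glo luminescence, with DMSO as full viability and medium alone as none.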
IL-1B inflam inh – blocks inflammasome-driven IL-1 beta release; THP-1 LPS/ATP IL-1B secretion, AlphaLISA, 16 h; stronger effect = lower value; activity change, % at 57.5 µM; 4.7% of 360,000 active; in the data active means activity change below about -50%; inconclusive means mostly about -30% to -49%
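THP-1 cells pretreated 1 hr with compounds (up to 57.5 uM final), then stimulated with LPS (250 ng/mL final) plus ATP (1.25 mM final); secreted IL-1B measured by AlphaLISA after 16 hr, decreased signal indicating inhibition.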
TDP1 cell noCPT – qHTS for Inhibitors of human tyrosyl-DNA phosphodiesterase 1 (TDP1): qHTS in cells in absence of CPT; Potency, µM (highest dose often 46.2 µM), without a hit: top-dose activity change, negative = growth inhibition, actives largely listed as inhibitors; DT40 Tdp1-/- hTDP1 cells, no CPT, ATP luminescence, 48 h; 15% of 420,000 active; further: potency means the concentration at half of the fitted maximal effect; nearly all actives have a fitted effect of over 55% in size
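Camptothecin absent (DMSO only). Human TDP1-complemented DT40 knockout cells, 400 cells/well, 37 °C for minimum 48 hr; ATP measured via CellTiter-Glo, 30 min dark incubation, luminescence.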
HT1080NT lethal – kills 2HG-producing HT-1080-NT fibrosarcoma cells; HT-1080-NT fibrosarcoma viability, CellTiter-Glo ATP luminescence, 48 h; Potency, µM (doses to about 46.1 µM), without a hit: top-dose activity, negative = less viability, usual class: cytotoxic; 1.6% of 360,000 active; AID 686970;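 further: NT is the 2HG producing partner of a matched IDH1 knockdown line; potency means the concentration at half of the fitted maximal effect; 0% = DMSO-treated cells and -100% = media-only wells without cells; nearly all actives have a fitted effect of over 55% in size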
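Viability of the 2HG-overproducing fibrosarcoma line after 48 hours of compound exposure at 37 degrees C was determined by luminescence with CellTiter-Glo, and concentration-effect curves were then fitted and categorized.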
TDP1 cell CPT – DT40-hTDP1 cell growth loss with CPT | chicken DT40 Tdp1-/-;hTDP1 cells + 20 nM CPT, ATP luminescence, 48 h | Potency, µM (series often up to 46.2 µM), without a hit: at the highest dose activity change, negative = growth inhibition, actives largely listed as inhibitors | 12% of 420,000 active; further: potency means the concentration at half of the fitted maximal effect; nearly all actives have a fitted effect of over 55% in size
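Chicken DT40 Tdp1-/- cells stably complemented with human TDP1 were seeded at 400 cells/well in medium containing 20 nM camptothecin, exposed to pin-transferred compounds, and grown at 37 °C for at least 48 hr. Viability was read as ATP luminescence.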
* = called active by the depositor; ? = inconclusive; . = not tested or not shown; [ ] = dose if it differs, or a comment. This is a sample that favours compounds with a hit; in the whole collection about 19% have one here. Unless noted, the call rests on the fitted dose curve; in most records, active means well fitted curve in the direction sought with a large enough effect; inconclusive means small, poorly fitted or top-dose-only effect, or another doubt; inactive means no such curve, though single readings can be large; an effect the other way counts as inactive or inconclusive. Unless noted, on the % scale 0 is the no-effect control and ±100 the full control effect.

SMILES	HT1080 IDH1KD tx	IL-1B inflam inh	TDP1 cell noCPT	HT1080NT lethal	TDP1 cell CPT
Cc1cccc(C)c1NC(=O)CN(C)C(=O)c1ccccc1Sc1ccccc1C#N	1%	7	?	2%	?
COc1ccc(-c2nc3ccccc3c(=O)n2CCOc2c(C)cccc2C)cc1	11%	45	?	11%	-14%
COc1ccc(Cn2c(-c3ccc(Br)cc3)c[n+]3ccccc23)cc1	?	-61*	2.1µM*	?	1.8µM*
O=C1CC(N2CCN(c3ccccc3)CC2)C(=O)N1c1cccc(Cl)c1 (stereo unspecified)	2%	30	-6%	3%	-3%
Cc1nn(CC(=O)NCc2ccc(F)cc2)c2ccccc12	.	.	-18%	.	-16%
Cc1nn(-c2ccc(N3CCCCC3)nn2)c(C)c1CCC(=O)Nc1ccc(F)cc1F	.	.	18µM*	.	16µM*
COc1ccc(-c2cc(C(F)(F)F)n3nc(C(=O)N4CCN(C(=O)c5ccco5)CC4)cc3n2)cc1	7%	-15	21µM*	16%	15µM*
Cc1ccc(C)c(N2CCN(C(=O)CCCN3C(=S)NC(C)(C)CC3C)CC2)c1 (stereo unspecified)	?	-29	10µM*	?	18µM*
Cn1ccsc1=NC(=O)c1ccc([N+](=O)[O-])o1	-21%	-29	?	-19%	18µM*
Cc1nnc(NC(=O)C2CCCN2C(=O)Nc2ccccc2)s1 (stereo unspecified)	-14%	9	13%	-6%	-4%
CCCCNc1sc(S(=O)(=O)CC)nc1S(=O)(=O)c1ccc(C)cc1	.	.	23µM*	.	?
CCOC(=O)C1=C(COC(=O)c2ccc(OC)c(S(=O)(=O)N3CCOCC3)c2)NC(=O)NC1C (stereo unspecified)	3%	-23	13%	0%	-10%
CN(Cc1cccnc1)C(=O)CCCc1c[nH]c2ccccc12	5%	4	-26%	-4%	-10%
COc1ccc(-n2c(C)cc(C(=O)Cn3nc(C(=O)O)c4ccccc4c3=O)c2C)cc1	-16%	0	16µM*	-10%	?
CSCCC(NS(=O)(=O)c1ccc(C)cc1C)C(=O)Nc1cccnc1 (stereo unspecified)	-1%	14	-13%	5%	2%
COc1ccc(NC(=O)c2cc(S(=O)(=O)N3CCOCC3)ccc2C)cc1S(=O)(=O)N1CCCCC1	-11%	2	?	-4%	-24%
O=C(CCC(=O)N1CCOc2ccccc21)NCCN1CCOCC1	12%	17	28%	0%	9%
C[C@H](NC(=O)C1CCN(S(=O)(=O)c2ccccc2)CC1)C(=O)NCc1ccco1	3%	-27	24%	-6%	-13%
O=C(CCCCn1c(=O)c2ccccc2n(Cc2ccc(F)cc2Cl)c1=O)NCc1ccco1	?	-17	15µM*	?	18µM*
O=C(N/N=C/c1ccc(-c2ccccc2[N+](=O)[O-])o1)[C@H]1C[C@@H]1c1ccccc1	3%	4	?	6%	16µM*
CCN1C(=O)CCN(C2CCCC2)c2nc(Nc3ccc(C(=O)NC4CCN(C)CC4)cc3OC)ncc21	21µM*	52	7.3µM*	?	5.2µM*
COCCNC(=O)/C(C#N)=C/c1cccc(/C=C(\C#N)C(=O)NCCOC)c1	?	-99*	12µM*	?	5.8µM*
CC(NC(=O)c1ccccc1)C(=O)OCn1nnc2ccccc2c1=O (stereo unspecified)	-2%	-5	15%	-4%	26µM*
Nc1c(Br)cc(/C=C/c2ccnc3ccccc23)cc1Br	.	.	10µM*	.	?
